Laboratory results: PubChem BioAssay (NCATS)
“And” between values parts separate entries of the source, which are not always exact repeats. Equal values may be shown once. Records with an inconclusive call do not appear. Unmarked numbers belong to inactive results. The source made the active and inactive calls. Calls come from the whole dose curve; as a rule, active = well fitted curve in the direction sought with a large enough effect; inconclusive = small, poorly fitted or top-dose-only effect, or another doubt; inactive = no such curve, though single readings can be large; an effect the other way counts as inactive or inconclusive.

Columns and labels:
[1] = Primary qHTS for inhibitors of nuclear receptor binding SET domain protein 2 (NSD2) in an isogenic RCH-ACV NSD2 p.E1099K mutant (9B) (AID 1645876)
[2] = Primary qHTS for inhibitors of nuclear receptor binding SET domain protein 2 (NSD2) in an RCH-ACV wild type WT cells (2C) (AID 1645877)
% is set by controls: 0 for no effect and ±100 for the full control effect; potency is the fitted concentration of half-maximal effect.
Note: nearly all actives have a fitted effect of over 70% in size.

Question: With `C[C@H](Nc1ncnc2nc[nH]c12)c1cc2cccc(Cl)c2c(=O)n1-c1ccccc1` as the molecule, how does the Potency [1] read?
Answer: 4.09 µM (active) and 372 nM (active)

Question: And the Potency [2]?
Answer: 7.28 µM (active) and 4.68 µM (active)

Question: With `CN1c2c(nc(N)[nH]c2=O)NC[C@@H]1CNc1ccc(C(=O)N[C@@H](CCC(=O)O)C(=O)O)cc1` as the molecule, how does the Potency [1] read?
Answer: inactive

Question: And the Potency [2]?
Answer: inactive

Question: Which results are given for `COc1cc([C@H]2O[C@H](c3cc(OC)c4c(c3)OCO4)[C@H](C)[C@H]2C)cc(OC)c1OC`?
Answer: Potency [1]: 3.55 µM (active); Potency [2]: 3.55 µM (active)

Question: With `CC(C)NC(=O)N1CC[C@H](N=C2Nc3cc(F)ccc3N(CC(F)F)c3ccc(Cl)cc32)C1` as the molecule, how does the activity change, negative = viability loss [1] read?
Answer: -17% [at 9.23 µM]

Question: What about the activity change, negative = cell killing [2] of the same molecule?
Answer: 1.84% [at 9.23 µM]

Question: With `COc1ccc([C@H]2OC[C@H]3O[C@@H](O[C@H]4[C@@H]2NC[C@@H]4O)[C@H](O)[C@H]3O)cc1` as the molecule, how does the Potency [1] read?
Answer: 0.8 µM (active)

Question: What about the Potency [2] of the same molecule?
Answer: 1.27 µM (active)

Question: What does the source list for `COc1cc(S(C)(=O)=O)ccc1Nc1nc2ccc(-c3ccc(NC(=O)[C@H](C)c4ccc(F)cc4)cc3)cn2n1`?
Answer: Potency [1]: 0.742 µM (active); Potency [2]: 0.417 µM (active)

Question: What does the source list for `Nc1nc2c(nc(Br)n2[C@@H]2O[C@@H]3COP(=O)(O)O[C@H]3[C@H]2O)c(=O)[nH]1`?
Answer: Potency [1]: inactive; Potency [2]: inactive

Question: Which Potency [1] does the source give for `CCc1cccc(CC)c1-n1c(C=C(C)C)c(C(=O)N2CCNCC2)cc(-c2nc(-c3ccc(C(F)(F)F)cc3)cs2)c1=O` here?
Answer: 8.93 µM (active)

Question: What about the Potency [2] of the same molecule?
Answer: 10 µM (active)

Question: For `CCCOc1ccc(CCc2nc3cc(-c4c(C)noc4C)ccc3n2CCN2CCOCC2)cc1`, which Potency [1] is on record?
Answer: 8.33 µM (active)

Question: What about the Potency [2] of the same molecule?
Answer: 8.33 µM (active)
